INHIBITION data for 63 compounds are collected here from ChEMBL document CHEMBL4513216, “Probing the Open Global Health Chemical Diversity Library for Multistage-Active Starting Points for Next-Generation Antimalarials” (ACS Infect Dis, 2020).

About 2,100 (3.2%) of roughly 65,000 compounds showed an effect of 50% or more. The median lay at about -52%. Many of the other results were omitted from the sample, so strong results are more common in it than they were.

For this test, the system named is Plasmodium falciparum. The test is described as follows: Screen against P. falciparum Asexual Blood Stage (ABS), at 5uM. Type of test: functional, Dd2. Conditions: tested at 5 uM.
For the compound `CCn1cc(CN2CCCN(C(=O)Cc3cccs3)CC2)cn1`, the INHIBITION is -85.9%.

Consider `COc1ncnc(N)c1CNCCc1ccccc1`, for which the INHIBITION is reported as -136%.

For the compound `Cc1nc(CN2C[C@@H]3OCCN(c4ncc(F)cn4)[C@@H]3C2)cs1`, the INHIBITION turned out to be 52%.

Regarding `c1ccc(COC[C@@H]2CCC[C@@]23CNCCO3)nc1`, the INHIBITION stood at 48.6%.

With `c1cncc(-c2ccc3c(c2)C2(CCNCC2)CC3)c1`, the INHIBITION is 71.1%.

As for `O=C(N[C@@H]1CN[C@H]2CCCO[C@H]21)c1cccnc1`, the INHIBITION was -128%.

As for `Fc1cccc(CN2C[C@@H]3CN(Cc4ccccn4)C[C@@H]3C2)c1`, the INHIBITION came out at 89.4%.

Regarding `Cc1nc(CO[C@@H]2CN(Cc3cccnc3)[C@@H]3COC[C@@H]32)cs1`, the INHIBITION is given as -14.2%.

Take `Cc1cnc(N2CCC[C@@H]3CN(CC(=O)N(C)C)C[C@@H]32)nc1`: the INHIBITION is -22.5%.

As to `CCCc1nc(C(=O)N[C@H]2COC[C@@H]2N2CCN(C)CC2)cs1`, the INHIBITION came to -49.3%.

On to `CC(C)N1C(=O)C2(CCN(C)CC2)c2cc(F)ccc21`, for which the INHIBITION came to -10.7%.

Take `Cc1cc(C)nc(C2CCCNC2)n1` (stereo not drawn): the INHIBITION is given as -66.3%.

Regarding `CCOc1ccc(Cl)cc1C1CCCN1` (stereo not drawn), the INHIBITION was found to be 87.7%.

For the compound `COc1cccc(CNCc2ccc(F)cc2Cl)c1O`, the INHIBITION is reported as 79.5%.

In the case of `Cc1nc(CC(=O)N2CCN(Cc3ccc(C#N)cc3)CC2)cs1`, the INHIBITION is on record as -11.175%.

For `OCCCN1CCc2[nH]nc(C(c3ccccc3)c3ccccc3)c2C1`, the INHIBITION was determined as 73%.

`COc1ccccc1C1SCC(=O)Nc2c1c(=O)[nH]n2C1CCCCC1` (stereo not drawn): the INHIBITION is recorded as -98.6%.

For the compound `CNC(=O)C1CCC2(CCNCC2)C1` (stereo not drawn), the INHIBITION is -92%.

For `Cc1cc(Cc2cccc(C(F)(F)F)c2)cc(C2CCCNC2)n1` (stereo not drawn), the INHIBITION worked out at 93.9%.

With `Cn1c(=O)n(C)c2cc(C3SCC(=O)Nc4ccsc43)ccc21` (stereo not drawn), the INHIBITION is given as -86.5%.

In the case of `COc1ncc(CN2CCC3(CCCN(CC4CCC4)C3)C2)cn1` (stereo not drawn), the INHIBITION is listed as -57.4%.

On to `Cc1noc(C)c1CN1C[C@@H]2C[C@@H](C)O[C@@H]2C1`, for which the INHIBITION is given as -75.1%.

`CC(C)NC(=O)C1(Cc2ccccc2-c2ccccc2)CCCNC1` (stereo not drawn): the INHIBITION was 76.7%.

Take `Cc1ccc(C(=O)N2C[C@@H]3CCCO[C@@H]3[C@H](N3CCCC3)C2)cn1`: the INHIBITION is -108%.

In the case of `Fc1cnc(N2CCCC3(CCN(Cc4ccsc4)C3)C2)nc1` (stereo not drawn), the INHIBITION is listed as 87.6%.

Consider `COc1ncccc1CN1CCC2[C@H]1CCN2CCN(C)C` (stereo partly drawn), for which the INHIBITION was determined as 53.9%.

As to `Cc1ccccc1CC(=O)N1C[C@@H](O)[C@H](N2CCOCC2)C1`, the INHIBITION is given as -16.5%.

For `Cc1occc1C(=O)N1CCN2C[C@H](Oc3cccnc3)C[C@H]2C1`, the INHIBITION was -23.4%.

In the case of `COc1ccccc1COCC(O)CN1CC(n2cccn2)C1` (stereo not drawn), the INHIBITION was determined as 78.9%.

`NC(=O)C1(Cc2ccc(-c3ccccc3)cc2)CCNC1` (stereo not drawn): the INHIBITION was 92.7%.

Turning to `O=C1CCC2(CCN(Cc3ccc(F)cc3)CC2)N1CCN1CCCC1`, the INHIBITION was 84.6%.

Take `Cc1cnn(CCNCc2csc(-c3ccsc3)n2)c1`: the INHIBITION is 72.3%.

Take `Cn1cc(C2=CCN(CCCC(=O)Nc3ccc(C#N)cc3)CC2)cn1`: the INHIBITION is -69.1%.

On to `Cc1ccc(C(=O)N[C@H]2CN(CCO)C[C@@H]2C2CC2)cc1Cl`, for which the INHIBITION is 52.2%.

On to `c1ccc(CN2CCC3(CC2)CCN(Cc2cccs2)C3)nc1`, for which the INHIBITION is reported as 54.8%.

For `Cc1ncc(CN(C)C2CCCN(CCc3ccccc3)C2)n1C` (stereo not drawn), the INHIBITION was 90%.

Take `O=C(C1CCCCC1)N1C[C@@H]2CCNC[C@@H]21`: the INHIBITION was found to be 9.5%.

As to `COCCN1CCCC2(CCC(=O)N2Cc2cccnc2)C1` (stereo not drawn), the INHIBITION is recorded as -66.3%.

Take `c1cc(CN2CC[C@H]3C[C@H](c4nc(C5CC5)cs4)O[C@@H]3C2)ccn1`: the INHIBITION is -49.9%.

In the case of `O=C(N[C@H]1CN(Cc2cccs2)[C@@H]2CCCO[C@H]12)c1cccnc1`, the INHIBITION was -57.9%.

With `c1ccc(N2CCC3(COCCN(Cc4cccs4)C3)C2)nc1` (stereo not drawn), the INHIBITION is 37.5%.

`Cc1nc2c(c(NCc3nc4ccccc4s3)n1)CCNCC2`: the INHIBITION is given as 71.3%.

For the compound `Cc1oncc1C(=O)N[C@@H]1CN(C2CCC2)C[C@@H]2CCCO[C@@H]21`, the INHIBITION is on record as -114%.

With `CCOCC(O)CN1CCN(C(=O)Cc2ccccc2C)CC1` (stereo not drawn), the INHIBITION is -143%.

With `CCN1C[C@H]2CCN(Cc3ccncc3)C(=O)[C@@H]2C1`, the INHIBITION is listed as -66.4%.

On to `Fc1ccc(COCC2CCN(Cc3ccccn3)CC2)cc1`, for which the INHIBITION is on record as 78.8%.

Consider `O=C1[C@@H]2CCN(CC3CC3)C[C@@H]2OCCN1c1cccnc1`, for which the INHIBITION was -73.4%.

For the compound `Cc1n[nH]c2c1C(c1ccc(Cl)cc1)SCC(=O)N2` (stereo not drawn), the INHIBITION is -12.6%.

For `CCN1CCC2(CCC1=O)CN(c1ccnc(SC)n1)CCN2C` (stereo not drawn), the INHIBITION was -44.5%.

On to `COCCn1c(C(=O)NC(C(N)=O)C(C)C)cc2ccccc21` (stereo not drawn), for which the INHIBITION is given as -92%.

As for `c1cnc(N2CCCC3(CCN(Cc4cccs4)C3)C2)nc1` (stereo not drawn), the INHIBITION was 40.4%.

`Cc1n[nH]cc1CNC1(c2ccc(F)cc2)CCCC1`: the INHIBITION turned out to be 83.4%.

With `Cc1cnc(N2CCCC3(CCCN3CC(=O)N(C)C)C2)nc1` (stereo not drawn), the INHIBITION was -98.2%.

With `Cc1nc(C2(NCc3ccc(C#N)cc3F)CCCCC2)no1`, the INHIBITION is listed as -32.3%.

Take `Cc1nc(CN(C)C)cc(N2CCCC(COc3ccc(F)cc3)C2)n1` (stereo not drawn): the INHIBITION is reported as 86.4%.

`NC1(c2nc(C(F)(F)F)cc(=O)[nH]2)CCCC1`: the INHIBITION is reported as -131%.

Take `Cc1noc(C)c1CN1CC[C@@H]2O[C@H](COCC3CC3)CC[C@@H]21`: the INHIBITION is -4.95%.

Regarding `Fc1cnc(N2CCCC3(CCN(Cc4ccco4)C3)C2)nc1` (stereo not drawn), the INHIBITION is given as 78.2%.

In the case of `O=C1NC2(CCNCC2)CC1c1cccnc1` (stereo not drawn), the INHIBITION was -11.2%.

As for `c1cnc(N2CCCC3(CCN(Cc4ccncc4)C3)C2)nc1` (stereo not drawn), the INHIBITION was -63.1%.

With `Cc1cccc(CO[C@@H]2CC[C@H]3[C@H]2OCCN3Cc2ccsc2)n1`, the INHIBITION is listed as -46.8%.

As to `CO[C@H]1CCN(S(=O)(=O)c2cccnc2)[C@@H]2CN(CC3CC3)C[C@H]12`, the INHIBITION is on record as 31%.

Consider `CN(Cc1ccccc1-n1cccn1)C[C@@H]1CCCN2CCCC[C@H]12`, for which the INHIBITION was 76%.
